sEH activator = soluble epoxide hydrolase activators, primary screen, biochemical, human sEH | purified human sEH enzymatic activity, activator screen | actives 0.04% (n = 91,000) | activation, % at 2 µM; in the data active means activation above about 37%
Target sequence (P34913 whole entry, looked up): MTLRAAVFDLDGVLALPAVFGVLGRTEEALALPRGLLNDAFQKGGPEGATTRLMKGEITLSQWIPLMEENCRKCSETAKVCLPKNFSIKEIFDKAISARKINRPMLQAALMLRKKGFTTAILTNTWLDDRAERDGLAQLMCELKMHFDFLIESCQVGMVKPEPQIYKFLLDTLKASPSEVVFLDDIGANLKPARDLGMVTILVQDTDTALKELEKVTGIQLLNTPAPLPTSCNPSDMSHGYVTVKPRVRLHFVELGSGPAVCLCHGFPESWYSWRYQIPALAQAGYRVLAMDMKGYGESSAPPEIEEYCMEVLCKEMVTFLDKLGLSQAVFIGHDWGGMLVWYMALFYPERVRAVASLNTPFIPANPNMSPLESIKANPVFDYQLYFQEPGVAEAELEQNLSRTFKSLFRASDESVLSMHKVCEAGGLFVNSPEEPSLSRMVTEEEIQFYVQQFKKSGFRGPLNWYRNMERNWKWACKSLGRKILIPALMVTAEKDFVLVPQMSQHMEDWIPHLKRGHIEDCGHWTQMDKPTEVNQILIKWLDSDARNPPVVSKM
sEH inh = soluble epoxide hydrolase inhibitors, primary screen, biochemical, human sEH; recombinant human sEH enzymatic activity assay; inhibition, % at 2 µM; actives 0.34% (n = 91,000); AID 707, 2007; in the data active means inhibition above about 80%
CYP2C19 inh = blockers of cytochrome P450 2C19 activity – biochemical, luminescence, ADME assay, primary screen. P33261. CYP2C19 Supersomes, luciferin-H EGE luminescence, 30 min. inhibition, % at 5 µM. actives 21% (n = 96,000);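 active means CYP2C19 inhibition above a set limit at 5 µM in the primary screen, cut at about 50% in these data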
CYP2C9 inh = blockers of cytochrome P450 2C9 activity – biochemical, luminescence, ADME assay, primary screen; inhibition, % at 5 µM; P11712; AID 777, 2007; actives 20% (n = 96,000); CYP2C9 Supersomes, luciferin-H conversion;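 active means blocking of liver enzyme CYP2C9 beyond about 50% at 5 µM, limit read from the data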
CYP2C19 activ = human CYP2C19 activators, primary screen, biochemical, luminescence. recombinant CYP2C19, luciferin-H EGE luminescence; stronger effect = higher value; 0 = fully inhibited enzyme, 1 = untreated enzyme. activation factor at 5 µM. 96,000 tested, under 10 active;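 active means activation factor of at least 2 at 5 µM in the primary screen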
CYP2C9 act = human CYP2C9 activators, primary screen, biochemical, luminescence. Cytochrome P450 2C9 (Homo sapiens), P11712. recombinant CYP2C9, luciferin-H conversion; stronger effect = higher value; factor 1 = untreated enzyme, 0 = blocked. activation factor at 5 µM. actives 1.4% (n = 96,000);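 active means activation factor of 2 or more for CYP2C9 at a 5 µM dose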
Of the large screens only hits and unclear results are named; the others gave an inactive call. In the library only some 27% were active in any assay of this set; here they are far more common.

COc1cccc(C2/C(=C(\O)c3ccc4c(c3)OCCO4)C(=O)C(=O)N2CCCN(C)C)c1OC (stereo not drawn)	none (no result: CYP2C19 inh, CYP2C9 inh, CYP2C19 activ, CYP2C9 act)
COc1ccc(NC(=O)c2ccc(C(=O)c3ccccc3)o2)cc1	none
Cc1ccccc1S(=O)(=O)Cc1ccc(C(=O)NCc2cccs2)o1	none
Cc1ccn2c(C(=O)CSc3ccc(Cl)cc3)c(C)nc2c1	none
CCC(=O)c1ccc(N2CCN(C(=O)c3ccc(Br)cc3)CC2)c(F)c1	none
CCOCCOC(=O)C1=C(C)Nc2ccc(C)cc2S1	CYP2C19 inh 91, CYP2C9 inh 71 (no result: sEH activator, sEH inh)
O=C(NC1CCCCC1)C(c1ccco1)N(CCc1ccccc1)C(=O)C(F)(F)F (stereo not drawn)	none (no result: CYP2C19 inh, CYP2C9 inh, CYP2C19 activ, CYP2C9 act)
CCOC(=O)N1CCN(C(=O)CSCc2nc(-c3ccccc3C)oc2C)CC1	CYP2C19 inh 58.9
COc1ccc(OC)c(NC(=O)Cn2cccc2)c1	none
CN1/C(=C\C(=O)c2ccco2)c2ccccc2CC1(C)C	none
Cc1c(NS(=O)(=O)c2ccc3c(c2)OCCO3)cccc1-c1nc2cccnc2s1	CYP2C19 inh 100.4, CYP2C9 inh 82.7
CCOc1ccc(NC(=O)CSc2nnc(Cc3cccn3C)n2-c2ccc(OC)cc2)cc1	none
O=C(Cn1c(=O)oc2cc(S(=O)(=O)N3CCCC3)ccc21)Nc1cccc(C(F)(F)F)c1	none
COC(=O)c1cnn(C(=O)c2ccccc2Br)c1N	none
CCC(CO)n1cnnc1-c1ccncc1 (stereo not drawn)	none
c1ccc(-n2nnnc2SCc2cccc3nsnc23)cc1	none
CCOC(=O)C1=C(C)NC(SCC(N)=O)=C(C#N)C1c1cccs1 (stereo not drawn)	CYP2C19 inh 51.7, CYP2C9 inh 51.5
CCn1c(CSc2nc3ccccc3s2)nnc1SCC(=O)NCC(=O)OC	none
CCOC(=O)CNC(=O)c1ccc2[nH]c3c(c2c1)CCCC3	none
O=C(N/N=C/c1ccncc1)c1cc([N+](=O)[O-])cc([N+](=O)[O-])c1O	CYP2C19 inh 56, CYP2C9 inh 100
COc1cc(C(=O)NCCCN2CCCC2=O)cc(OC)c1OC	none
CCN(Cc1ccccc1)C(c1ccccn1)c1nnnn1C(C)(C)CC (stereo not drawn)	CYP2C19 inh 86, CYP2C9 inh 71 (no result: sEH activator, sEH inh)
O=C(CN(C(=O)Cn1nnc(-c2ccccc2F)n1)c1cccc2c1CCCC2)NCc1ccccc1	CYP2C9 inh 96
O=C(CCn1[nH]c(=O)c2ccccc2c1=O)OC1CCCCC1	CYP2C19 inh 80.7
CCOC(=O)N1CCC(NC2CCCCCCC2)CC1	CYP2C19 inh 58.0
CCc1cc(-c2n[nH]c(C)c2Oc2ccc(C(C)C)cc2)c(O)cc1O	CYP2C19 inh 67.0, CYP2C9 inh 82.7
Cc1ccc(-n2c(C)cc(C(=O)CSc3nnnn3C)c2C)cc1	CYP2C19 inh 52.7, CYP2C9 inh 60.8
Cc1cccc(N2CSC3=C(C#N)C(c4ccc(C)o4)CC(=O)N3C2)c1 (stereo not drawn)	CYP2C9 inh 86
COc1cccc(NC(=S)NNC(=O)c2ccccc2OC(F)F)c1	CYP2C9 inh 64
Cc1nc2cc(NS(=O)(=O)c3c(C)c(C)cc(C)c3C)ccc2s1	none (no result: CYP2C19 inh, CYP2C9 inh, CYP2C19 activ, CYP2C9 act)
COC(=O)c1c(C)n(-c2ccc(C)cc2)c2ccc(O)cc12	CYP2C19 inh 53.0
CC(=O)/C(=C/N(C)C)Sc1ccc(C)cc1	CYP2C19 inh 73.4
CC(=O)N1N=C(c2cccc(Cl)c2)OC1c1ccc(C(C)C)cc1 (stereo not drawn)	CYP2C19 inh 83.1, CYP2C9 inh 88.3
Cc1ccc(NC(=O)c2c(-c3c(F)cccc3Cl)noc2C)cc1F	CYP2C19 inh 83.4, CYP2C9 inh 92.0 (no result: sEH activator, sEH inh)
C=CCCCCCCCCC(=O)NNC1=CC(=O)CC(C)(C)C1	CYP2C9 inh 51
COC(=O)c1ccccc1NC(=O)CN(C)S(=O)(=O)c1ccc(OC)cc1	CYP2C19 inh 72.5
COc1ccc(C(=O)CSc2nnc(C3CC3)n2N)cc1	none
c1ccc(-n2c(Sc3cnccn3)nnc2-c2cccs2)cc1	CYP2C19 inh 71.0 (no result: sEH activator, sEH inh)
CCOC(=O)CN1C(=O)C2Cc3ccccc3CN2C1=S (stereo not drawn)	CYP2C19 inh 70
CCC(C)NS(=O)(=O)c1ccc(OCC(=O)N2CCC(C)CC2)cc1 (stereo not drawn)	none (no result: CYP2C19 inh, CYP2C9 inh, CYP2C19 activ, CYP2C9 act)
COc1ccc2c(c1)CCc1c(C(=O)NC3CCCCC3)noc1-2	none (no result: sEH activator, sEH inh)
Cc1cccnc1NC(=O)CSc1nnc(Cc2ccccc2)o1	none (no result: CYP2C19 inh, CYP2C9 inh, CYP2C19 activ, CYP2C9 act)
O=c1c2ccccc2nc2n1C(CSc1ccc(Br)cc1)CN2 (stereo not drawn)	none
O=C(NCc1ccco1)C1CCC(N2C(=O)c3ccccc3C2=O)CC1 (stereo not drawn)	none
CSCCC(NC(=O)c1ccco1)C(=O)O (stereo not drawn)	none
CCn1c(=O)n(CC(=O)Nc2cc(OC)c(OC)c(OC)c2)c(=O)c2ccccc21	none
CC(C)c1ccc(N(C(=O)C(F)(F)F)C(C(=O)NC2CCCCC2)c2ccncc2)cc1 (stereo not drawn)	none (no result: sEH activator, sEH inh)
CNc1ccccc1-n1ccc(-c2ccccc2)n1	CYP2C19 inh 72
FC(F)(F)COc1nc(OCC(F)(F)F)nc(N2CCN(c3ccccc3)CC2)n1	none
CC1(C)CN2C(=S)N(c3ccccc3)C(c3ccccc3)N2C1 (stereo not drawn)	CYP2C19 inh 66.8, CYP2C9 inh 65.8
CC(C)(C)n1nnnc1C(c1cccs1)N(Cc1ccccc1)Cc1ccco1 (stereo not drawn)	CYP2C9 inh 53
CCCC1(CCC)NC(=O)N(CC(=O)Nc2cccc(OC)c2)C1=O	none
N#C/C(=C/N1CCOCC1)c1ccccc1	CYP2C19 inh 53.2
Cn1c(CCC(=O)Nc2ccc(N3CCOCC3)cc2)nc(=O)c2ccccc21	none (no result: sEH activator, sEH inh)
Cc1cc(C)n(C(=O)CNC(=O)Cc2ccccc2)n1	none
Cc1ccc(/C=C/C(=O)C2C(=O)c3ccccc3C2=O)cc1	CYP2C9 inh 99
COc1ccc2c(c1)C(=O)N(c1ccccc1)C(=O)C2	none
CC(C)c1ccc(/C=C/C(=O)n2nnc3ccccc32)cc1	none
CCOC(=O)C(=O)Nc1nnc(CCc2ccccc2)s1	none (no result: CYP2C19 inh, CYP2C9 inh, CYP2C19 activ, CYP2C9 act)
c1cnc2ccc(C(c3nnnn3C3CCCC3)N3CCN4CCCC4C3)cc2c1 (stereo not drawn)	none
C=CCc1ccc(OCCOc2ccc(/C=N/n3cnnc3)cc2OCC)c(OC)c1	CYP2C19 inh 61
O=C(COC(=O)c1cccc(S(=O)(=O)N2CCN(c3ccccc3)CC2)c1)NCc1ccco1	CYP2C19 inh 77.9
Cc1ccc(C)c(C(=O)NC2CC(C)(C)NC(C)(C)C2)c1	CYP2C19 inh 54
O=C(Nc1ccc(N2CCN(C(=O)c3ccc(Cl)cc3)CC2)cc1)c1ccc2c(c1)OCCO2	none
O=C(c1ccc(Cl)cc1)c1cc(-c2ccccn2)c(N2CCOCC2)s1	none
Cc1ccc(NC(=O)CSc2nnc(CCNC(=O)OC(C)(C)C)o2)c(C)c1	none
Cc1ccccc1OCCNC(=O)CNC(=O)c1ccccc1O	none

Compound activity from PubChem.
